The nature of test [1]: NCI Yeast Anticancer Drug Screen. Data for the rad50 strain (AID 155).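 Further: 0% = growth of vehicle-only cultures of the same strain.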 The conditions noted are these: S. cerevisiae rad50 strain growth inhibition, stronger effect = higher value. Summed up:
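A DNA repair-deficient yeast mutant serves as the test organism; compound-induced growth inhibition is calculated against vehicle-treated cells.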

Test [2] is described as follows: NCI Yeast Anticancer Drug Screen. Data for the mec2-1 strain (AID 157). The conditions noted are these: S. cerevisiae mec2-1 strain, stronger effect = higher value. Summed up: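 Compounds were applied to mec2-1 yeast cells. Their growth was then compared with that of vehicle-treated cultures to give growth inhibition.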
The nature of test [3]: NCI Yeast Anticancer Drug Screen. Data for the sgs1 mgt1 strain (AID 161).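 Further: 0% = growth of cultures given vehicle only.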 The conditions noted are these: S. cerevisiae sgs1 mgt1 strain, stronger effect = higher value. Summed up:
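Compounds are added to genetically altered yeast, and growth is compared with cultures given vehicle alone to give percent inhibition.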

A short description of test [4]: NCI Yeast Anticancer Drug Screen. Data for the cln2 rad14 strain (AID 165).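 Further: 0% = growth equal to vehicle treated cultures.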 The note with it: S. cerevisiae cln2 rad14 strain, stronger effect = higher value. Summed up: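 Strain: cln2 rad14 yeast, altered in cell cycle control and DNA damage repair. Read-out: growth inhibition vs vehicle.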
The nature of test [5]: NCI Yeast Anticancer Drug Screen. Data for the bub3 strain (AID 167). The conditions noted are these: S. cerevisiae bub3 mutant strain, stronger effect = higher value. Summed up:
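Inhibition values come from growth of compound-treated mutant yeast normalised to vehicle-treated controls.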

Test [6] in a line: NCI Yeast Anticancer Drug Screen. Data for the mlh1 rad18 strain (AID 175). The note with it: S. cerevisiae mlh1 rad18 strain growth inhibition, stronger effect = higher value. Summed up: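 A repair-deficient yeast strain is exposed to test compound, and growth is scored relative to vehicle-treated controls.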
[7] abbreviates: at 5.0 µM (retest, dose inferred, filed as 0.5).
Where [8] appears, read: at 50.0 µM (retest, dose inferred, filed as 5.0).

Compounds without any hit were thinned out: in the full panel of roughly 79,000, 15% have a hit. Values without a mark were called inactive. Activity calls are given as the source filed them. No stated cut-off is given here; in the data, active means growth inhibition above about 70%; inactive means the rest.

As to `O=C1/C(=C/O)CCc2c1ccc1ccccc21`, the growth inhibition in test [1] (setting [7]) is 15%; in test [1] (setting [8]), 98% (active); in test [1] (at 50.0 µM) it was 98.4% (active); in test [2] (setting [7]), 9%; in test [2] (setting [8]) it was 99% (active); in test [2] (at 50.0 µM), 99% (active). In addition, the growth inhibition is -9% in test [3] (setting [7]); 98% (active) in test [3] (setting [8]); 99.1% (active) in test [3] (at 50.0 µM); 6% in test [4] (setting [7]); 99% (active) in test [4] (setting [8]); 97.7% (active) in test [4] (at 50.0 µM). Further, the growth inhibition was 10% in test [5] (setting [7]); 98% (active) in test [5] (setting [8]); 98.9% (active) in test [5] (at 50.0 µM); 17% in test [6] (setting [7]); 98% (active) in test [6] (setting [8]); 96.2% (active) in test [6] (at 50.0 µM).

`CCCCCCCCCCCC(=O)N1CCCC1`: the growth inhibition was -1% in test [1] (setting [7]); 99% (active) in test [1] (setting [8]); 99.4% (active) in test [1] (at 50.0 µM); -10% in test [2] (setting [7]); 100% (active) in test [2] (setting [8]); 99.5% (active) in test [2] (at 50.0 µM). In addition, the growth inhibition in test [3] (setting [7]) was 3%; in test [3] (setting [8]), 40%; in test [3] (at 50.0 µM), 96.8% (active); in test [4] (setting [7]), -3%; in test [4] (setting [8]), 99% (active); in test [4] (at 50.0 µM) it was 99.2% (active). Moreover, the growth inhibition in test [5] (setting [7]) was -3%; in test [5] (setting [8]), 99% (active); in test [5] (at 50.0 µM) it was 99.5% (active); in test [6] (setting [7]), 7%; in test [6] (setting [8]), 99% (active); in test [6] (at 50.0 µM), 99.5% (active).

With `O=C1Nc2ccccc2/C1=N\N=c1/scc(-c2ccccc2)n1-c1ccccc1`, the growth inhibition is 13% in test [1] (setting [7]); 72% (active) in test [1] (setting [8]); 59.5% in test [1] (at 50.0 µM); 5% in test [2] (setting [7]); 74% (active) in test [2] (setting [8]); 74.5% (active) in test [2] (at 50.0 µM). In addition, the growth inhibition in test [3] (setting [7]) is 8%; in test [3] (setting [8]) it was 61%; in test [3] (at 50.0 µM) it was 62.1%; in test [4] (setting [7]), 10%; in test [4] (setting [8]), 90% (active); in test [4] (at 50.0 µM), 62.6%. The growth inhibition in test [5] (setting [7]) is 9%; in test [5] (setting [8]), 87% (active); in test [5] (at 50.0 µM), 51.7%; in test [6] (setting [7]), 9%; in test [6] (setting [8]), 78% (active); in test [6] (at 50.0 µM) it was 88.5% (active).

For `C[N+](C)(C)c1nc(N)nc2c1ncn2C1OC(CO)C(O)C1O` (stereo not given), the growth inhibition in test [1] (setting [7]) is 9%; in test [1] (setting [8]) it was 15%; in test [1] (at 50.0 µM) it was 29.5%; in test [2] (setting [7]), 12%; in test [2] (setting [8]) it was -11%; in test [2] (at 50.0 µM) it was 6.5%. The growth inhibition in test [3] (setting [7]) was 9%; in test [3] (setting [8]) it was 3%; in test [3] (at 50.0 µM), -40.6%; in test [4] (setting [7]), -20%; in test [4] (setting [8]), -2%; in test [4] (at 50.0 µM) it was 70.3% (active). Further, the growth inhibition in test [5] (setting [7]) was 1%; in test [5] (setting [8]), -1%; in test [5] (at 50.0 µM), -27.2%; in test [6] (setting [7]) it was 5%; in test [6] (setting [8]) it was 16%; in test [6] (at 50.0 µM), 11%.

For `CCOc1ccccc1N1C(=O)C=CC1=O`, the growth inhibition was 57% in test [1] (setting [7]); 67% in test [1] (setting [8]); 92% (active) in test [1] (at 50.0 µM); 60% in test [2] (setting [7]); 75% (active) in test [2] (setting [8]); 93.6% (active) in test [2] (at 50.0 µM). The growth inhibition in test [3] (setting [7]) is 99% (active); in test [3] (setting [8]), 100% (active); in test [3] (at 50.0 µM) it was 93.8% (active); in test [4] (setting [7]), 99% (active); in test [4] (setting [8]), 100% (active); in test [4] (at 50.0 µM) it was 90.5% (active). Further, the growth inhibition is 100% (active) in test [5] (setting [7]); 100% (active) in test [5] (setting [8]); 92.3% (active) in test [5] (at 50.0 µM); 42% in test [6] (setting [7]); 58% in test [6] (setting [8]); 92.5% (active) in test [6] (at 50.0 µM).

Regarding `O=C1C=CC(=Nc2cc3c(cc2Br)-c2ccccc2C3Br)O1` (stereo not given), the growth inhibition in test [1] (setting [7]) is 23%; in test [1] (setting [8]), 99% (active); in test [1] (at 50.0 µM) it was 28.9%; in test [2] (setting [7]) it was 20%; in test [2] (setting [8]) it was 99% (active); in test [2] (at 50.0 µM), 79.8% (active). The growth inhibition was 15% in test [3] (setting [7]); 100% (active) in test [3] (setting [8]); 21.4% in test [3] (at 50.0 µM); 6% in test [4] (setting [7]); 99% (active) in test [4] (setting [8]); -12.8% in test [4] (at 50.0 µM). Moreover, the growth inhibition in test [5] (setting [7]) was 7%; in test [5] (setting [8]), 99% (active); in test [5] (at 50.0 µM) it was -3.95%; in test [6] (setting [7]), 26%; in test [6] (setting [8]), 99% (active); in test [6] (at 50.0 µM) it was 28.9%.

Regarding `C=C1CC(c2ccc(OCCCN3C(=O)c4ccccc4C3=O)c(OC)c2)OC1=O` (stereo not given), the growth inhibition in test [1] (setting [7]) was -9%; in test [1] (setting [8]), 97% (active); in test [1] (at 50.0 µM) it was 76.3% (active); in test [2] (setting [7]), 24%; in test [2] (setting [8]), 91% (active); in test [2] (at 50.0 µM) it was 88.2% (active). For the same molecule, the growth inhibition in test [3] (setting [7]) was 1%; in test [3] (setting [8]) it was 89% (active); in test [3] (at 50.0 µM) it was 91% (active); in test [4] (setting [7]), 11%; in test [4] (setting [8]), 93% (active); in test [4] (at 50.0 µM) it was 89.2% (active). Further, the growth inhibition in test [5] (setting [7]) was -16%; in test [5] (setting [8]) it was 95% (active); in test [5] (at 50.0 µM) it was 92% (active); in test [6] (setting [7]), 10%; in test [6] (setting [8]), 97% (active); in test [6] (at 50.0 µM), 96.8% (active).

`COc1cc2c(cc1O)C1Cc3ccc(OC)c(O)c3C(C2)N1C` (stereo not given): the growth inhibition was 22% in test [1] (setting [7]); 21% in test [1] (setting [8]); 66.3% in test [1] (at 50.0 µM); 22% in test [2] (setting [7]); 10% in test [2] (setting [8]); -3.45% in test [2] (at 50.0 µM). Further, the growth inhibition in test [3] (setting [7]) is 16%; in test [3] (setting [8]) it was 13%; in test [3] (at 50.0 µM), -4.65%; in test [4] (setting [7]), 22%; in test [4] (setting [8]), 19%; in test [4] (at 50.0 µM), -5.45%. Besides, the growth inhibition was 16% in test [5] (setting [7]); 24% in test [5] (setting [8]); -5.65% in test [5] (at 50.0 µM); 23% in test [6] (setting [7]); 20% in test [6] (setting [8]); -68% in test [6] (at 50.0 µM).

Turning to `CC(SCc1ccccc1)C(=O)O` (stereo not given), the growth inhibition is -10% in test [1] (setting [7]); 10% in test [1] (setting [8]); -9.25% in test [1] (at 50.0 µM); 3% in test [2] (setting [7]); 7% in test [2] (setting [8]); -29.8% in test [2] (at 50.0 µM). The growth inhibition in test [3] (setting [7]) was -6%; in test [3] (setting [8]) it was 3%; in test [3] (at 50.0 µM) it was -35.9%; in test [4] (setting [7]), 9%; in test [4] (setting [8]), -1%; in test [4] (at 50.0 µM), 73% (active). Besides, the growth inhibition was -21% in test [5] (setting [7]); -2% in test [5] (setting [8]); -18.6% in test [5] (at 50.0 µM); -2% in test [6] (setting [7]); 44% in test [6] (setting [8]); -44.5% in test [6] (at 50.0 µM).

Regarding `CC(=O)Nc1ccc(C(=O)n2[nH]c(C)c(/C=C3\C(=O)C=Cc4ccccc43)c2=O)cc1`, the growth inhibition in test [1] (setting [7]) was 27%; in test [1] (setting [8]), 100% (active); in test [1] (at 50.0 µM), 99.2% (active); in test [2] (setting [7]) it was 19%; in test [2] (setting [8]), 100% (active); in test [2] (at 50.0 µM), 99.5% (active). Besides, the growth inhibition in test [3] (setting [7]) is 15%; in test [3] (setting [8]), 99% (active); in test [3] (at 50.0 µM), 99.4% (active); in test [4] (setting [7]), -10%; in test [4] (setting [8]), 99% (active); in test [4] (at 50.0 µM) it was 98.7% (active). The growth inhibition in test [5] (setting [7]) is 24%; in test [5] (setting [8]) it was 100% (active); in test [5] (at 50.0 µM), 99.2% (active); in test [6] (setting [7]), 42%; in test [6] (setting [8]), 99% (active); in test [6] (at 50.0 µM), 99% (active).

(Values after PubChem BioAssay (NCI).)
